Data on 20 molecules can be found in PubChem BioAssay (NCI).

The panel holds about 79,000 compounds, 15% with a hit somewhere; the sample as a whole holds those more often. Unmarked numbers belong to inactive results. Active and inactive are the calls of the source. Rule as the data show it: active = growth inhibition above about 70%; inactive = the rest.

The nature of experiment [1]: NCI Yeast Anticancer Drug Screen. Data for the rad50 strain (AID 155).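 Also: 0% = growth of vehicle-only cultures of the same strain.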 The note with it: S. cerevisiae rad50 strain growth inhibition; at 50.0 µM; stronger effect = higher value. In short, it runs like this:
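Relative growth inhibition (compound vs vehicle) was measured in yeast with a defined repair-gene alteration.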

Experiment [2] can be described thus: NCI Yeast Anticancer Drug Screen. Data for the mec2-1 strain (AID 157). The note with it: S. cerevisiae mec2-1 strain, at 50.0 µM, stronger effect = higher value. A digest of the protocol: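 Using mec2-1 yeast: add compound, measure growth, express inhibition versus vehicle-treated cultures.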
A short description of experiment [3]: NCI Yeast Anticancer Drug Screen. Data for the sgs1 mgt1 strain (AID 161).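 Also: 0% = growth of cultures given vehicle only.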 The note with it: S. cerevisiae sgs1 mgt1 strain, at 50.0 µM, stronger effect = higher value. A digest of the protocol:
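Growth of a repair-deficient yeast mutant was monitored after compound treatment and expressed as inhibition relative to vehicle-treated cultures.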

Experiment [4] in a line: NCI Yeast Anticancer Drug Screen. Data for the cln2 rad14 strain (AID 165).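 Also: 0% = growth equal to vehicle treated cultures.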 Particulars: S. cerevisiae cln2 rad14 strain, at 50.0 µM, stronger effect = higher value. A digest of the protocol: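 Yeast strain cln2 rad14, bearing defects in cell cycle control and DNA repair, serves as the test system; values reflect growth inhibition compared with vehicle.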
Experiment [5] in a line: NCI Yeast Anticancer Drug Screen. Data for the bub3 strain (AID 167). Particulars: S. cerevisiae bub3 mutant strain, at 50.0 µM, stronger effect = higher value. In short, it runs like this:
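Screening used yeast with an engineered genetic alteration affecting cell cycle control. Compound-exposed cultures were compared with vehicle cultures, and reduced growth was taken as inhibition.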

Experiment [6] is described as follows: NCI Yeast Anticancer Drug Screen. Data for the mlh1 rad18 strain (AID 175). Particulars: S. cerevisiae mlh1 rad18 strain growth inhibition; at 50.0 µM; stronger effect = higher value. A digest of the protocol:
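Steps: expose repair-defective yeast to compound; measure growth; express inhibition against vehicle-treated controls.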

Turning to `CCOC(=O)c1ncn(C2OC(CO)C(O)C2O)c1N` (stereo not given), the growth inhibition is 19.5% in experiment [1]; 1.6% in experiment [2]; 31.4% in experiment [3]; 12.3% in experiment [4]; 14.2% in experiment [5]; 25.2% in experiment [6].
`Cc1ccc(S(=O)(=O)N2C(=N)C(=S)N(C)C2=O)cc1`: the growth inhibition was -42.9% in experiment [1]; -10.3% in experiment [2]; -15.4% in experiment [3]; -30.4% in experiment [4]; -15.8% in experiment [5]; 12.4% in experiment [6].
In the case of `CCc1cc(Cl)c(O)c(Cl)c1`, the growth inhibition in experiment [1] is 4.2%; in experiment [2] it was 18.2%; in experiment [3], 6.2%; in experiment [4] it was -0.15%; in experiment [5], 17.5%; in experiment [6], 19%.
As for `CCc1cc(CN2CCN(CCO)CC2)c(O)c(CN2CCN(CCO)CC2)c1`, the growth inhibition was 1.5% in experiment [1]; 6% in experiment [2]; -13.2% in experiment [3]; 3% in experiment [4]; -0.9% in experiment [5]; 9.35% in experiment [6].
In the case of `Cc1ccc(N(CN2C(=O)CCC2=O)CS(=O)(=O)c2ccc(Cl)cc2)cc1`, the growth inhibition in experiment [1] was 10.4%; in experiment [2], 3.5%; in experiment [3] it was -0.45%; in experiment [4], 14.7%; in experiment [5], -3.4%; in experiment [6], -19.6%.
Take `O=C(O)C1(N(CCO)CCO)CCCC1`: the growth inhibition in experiment [1] was -15.6%; in experiment [2], -11.7%; in experiment [3], 3.4%; in experiment [4], -35.3%; in experiment [5] it was -11.2%; in experiment [6], -1.65%.
On to `CN(C(N)=O)C1CCCC1`, for which the growth inhibition is 12% in experiment [1]; -21.3% in experiment [2]; -5.65% in experiment [3]; 1.4% in experiment [4]; 9.4% in experiment [5]; 6.35% in experiment [6].
For `CCC(SC)C(=O)c1ccccc1` (stereo not given), the growth inhibition in experiment [1] was -7.55%; in experiment [2] it was -11.6%; in experiment [3], 0.5%; in experiment [4], -12.4%; in experiment [5] it was -33.8%; in experiment [6], -12.8%.
For the molecule `CCN(CC)c1ccc(N=Nc2nc(Cl)c(/C=C3\C(=O)c4ccccc4C3=C(C#N)C#N)s2)c(NC(C)=O)c1`, the growth inhibition in experiment [1] is 18%; in experiment [2] it was 5.1%; in experiment [3], 14.2%; in experiment [4] it was -38.6%; in experiment [5], -12.8%; in experiment [6], -17.6%.
For `COc1ccc(NC(=O)C(=O)c2c(O)c3ccc(O)cc3oc2=O)c([N+](=O)[O-])c1`, the growth inhibition in experiment [1] was 14.4%; in experiment [2], 9.95%; in experiment [3], 1%; in experiment [4] it was 3.95%; in experiment [5] it was -2.85%; in experiment [6] it was -6.1%.
Turning to `CC1(C)OCC2(CO1)CSCCCSCC1(COC(C)(C)OC1)CSCCCSC2`, the growth inhibition in experiment [1] is -5.65%; in experiment [2], -12.9%; in experiment [3], -8.75%; in experiment [4] it was -11.8%; in experiment [5], -25.5%; in experiment [6], -3.8%.
For the molecule `NC(=O)/C(=C\c1ccncc1)c1cccc2ccccc12`, the growth inhibition in experiment [1] was -0.55%; in experiment [2], -5.1%; in experiment [3] it was -41.1%; in experiment [4], -3.35%; in experiment [5], -44%; in experiment [6], -7.05%.
With `COc1ccc(NC(=O)CSc2nnc(Cc3ccccc3)o2)cc1`, the growth inhibition in experiment [1] is -49.5%; in experiment [2], -37.4%; in experiment [3] it was -43.6%; in experiment [4] it was -21.1%; in experiment [5], -54%; in experiment [6] it was -57.6%.
Take `N#CC1(c2ccccc2)C(c2ccccc2)CC(O)(c2ccccc2)C(C(=O)c2ccccc2)C1c1ccccc1` (stereo not given): the growth inhibition in experiment [1] is 19.9%; in experiment [2] it was 4.75%; in experiment [3], 3.5%; in experiment [4] it was 14.3%; in experiment [5], -1.1%; in experiment [6] it was -3.5%.
On to `C/C=C1/CN2CCc3c([nH]c4ccccc34)C2CC1C(Cc1c[n+]2c(c3[nH]c4ccccc4c13)CC1C(C(=O)OC)=COC(C)C1C2)C(=O)OC` (stereo not given), for which the growth inhibition is 13.4% in experiment [1]; -25.6% in experiment [2]; -21.4% in experiment [3]; 17.1% in experiment [4]; -22.2% in experiment [5]; -12.3% in experiment [6].
As for `COC(=O)CC[C@@H](NC(=O)C(C)NC(=O)COC1C(O)C(COC(=O)CCCCCCCCCCNC(=O)c2ccc([N+](=O)[O-])c3[nH]c4cc(Br)ccc4c(=O)c23)OC(OCc2ccccc2)C1NC(C)=O)C(N)=O` (stereo not given in full), the growth inhibition is -14.5% in experiment [1]; -10.7% in experiment [2]; -17.6% in experiment [3]; 1.5% in experiment [4]; -5.75% in experiment [5]; -16.6% in experiment [6].
Take `CC(=O)c1cc2c(cc1C)C(C(C)C)CCC2(C)C` (stereo not given): the growth inhibition in experiment [1] was 3.75%; in experiment [2], -14.6%; in experiment [3], 6.55%; in experiment [4], -18.8%; in experiment [5], 41.7%; in experiment [6], 6.85%.
Turning to `CO/N=C1\C(O)CC2C(C)(CCC3C2(C)CCC2(C)C4CC(C)(C)CCC4(C)CCC32C)C1C` (stereo not given), the growth inhibition was 1.9% in experiment [1]; -3.8% in experiment [2]; -18.5% in experiment [3]; -14.1% in experiment [4]; -1.45% in experiment [5]; -5.85% in experiment [6].
Take `BrCC1=CC(c2ccccc2)(c2ccccc2)c2ccccc21`: the growth inhibition was 96.2% (active) in experiment [1]; 97% (active) in experiment [2]; 97.3% (active) in experiment [3]; 94.3% (active) in experiment [4]; 96.2% (active) in experiment [5]; 96.1% (active) in experiment [6].
For `CC(C)(C)NCC1CCCC1`, the growth inhibition in experiment [1] was 0.55%; in experiment [2], -1.5%; in experiment [3], 2.4%; in experiment [4] it was -22.9%; in experiment [5] it was -11.4%; in experiment [6], -3.8%.
